# Test results from PubChem BioAssay (NCATS).
# Results filed as inconclusive are left out. Values without a mark were called inactive. Active and inactive are the calls of the source. The call rests on the fitted dose curve; in most records, active means well fitted inhibition curve with a large enough effect; inconclusive means small, poorly fitted or top-dose-only effect; inactive means flat fitted curve, though single readings scatter.
# Molecular target: Ubiquitin carboxyl-terminal hydrolase 1 (Homo sapiens) (UniProt O94782)
# Sequence (O94782 whole entry, looked up): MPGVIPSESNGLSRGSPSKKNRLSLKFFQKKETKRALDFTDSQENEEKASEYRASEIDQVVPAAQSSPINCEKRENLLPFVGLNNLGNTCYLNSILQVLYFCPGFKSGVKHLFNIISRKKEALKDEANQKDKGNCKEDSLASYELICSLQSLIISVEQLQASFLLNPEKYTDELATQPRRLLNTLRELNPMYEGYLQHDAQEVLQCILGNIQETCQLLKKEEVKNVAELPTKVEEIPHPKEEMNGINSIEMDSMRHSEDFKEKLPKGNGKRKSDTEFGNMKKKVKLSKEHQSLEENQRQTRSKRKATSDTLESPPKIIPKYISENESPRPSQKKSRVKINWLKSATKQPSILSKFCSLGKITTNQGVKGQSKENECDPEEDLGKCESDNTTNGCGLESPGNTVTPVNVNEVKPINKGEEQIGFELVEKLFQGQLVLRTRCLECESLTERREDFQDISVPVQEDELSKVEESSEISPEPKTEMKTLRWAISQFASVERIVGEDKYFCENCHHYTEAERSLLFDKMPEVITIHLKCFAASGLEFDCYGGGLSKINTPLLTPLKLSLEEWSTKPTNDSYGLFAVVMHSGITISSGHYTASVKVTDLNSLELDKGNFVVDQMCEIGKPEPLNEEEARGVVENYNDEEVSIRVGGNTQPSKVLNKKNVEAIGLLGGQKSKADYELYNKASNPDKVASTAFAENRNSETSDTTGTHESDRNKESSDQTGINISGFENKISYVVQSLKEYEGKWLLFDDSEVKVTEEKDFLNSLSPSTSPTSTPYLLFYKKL
# Experiment: Inhibitors of USP1/UAF1: Pilot qHTS (AID 504865); further: nearly all actives have a fitted effect of over 35% in size;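 on activity change, negative = inhibition: rhodamine fluorescence freed from ubiquitin-rhodamine substrate followed over time; top concentration of the series differs between compounds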
# Conditions: purified USP1/UAF1, Ub-rhodamine cleavage fluorescence; series mostly up to 114 µM; activity change, negative = inhibition: at the top concentration
# Procedure, shortened: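 Enzyme-free wells gave the negative control, while test wells held 1nM USP1/UAF1 preincubated with compound for 15 min at room temperature. Ub-Rho at 150nM final started the reaction, and fluorescence at 480/540 nm was recorded kinetically.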
# On the % scale 0 is the no-effect control and ±100 the full control effect; potency means the concentration at half of the fitted maximal effect.
Compound,Potency,"activity change, negative = inhibition"
C=CCN1C[C@H](C)N([C@H](c2ccc(C(=O)N(CC)CC)cc2)c2cccc(OC)c2)C[C@H]1C,inactive,–
Cc1cc(C(C#N)c2ccc(Cl)cc2)c(Cl)cc1NC(=O)c1cc(I)cc(I)c1O (stereo not given),50.1 µM (active),–
CN1C(=O)NC(=O)C(C)(C2=CCCCC2)C1=O (stereo not given),inactive,–
NC(=O)CS(=O)C(c1ccccc1)c1ccccc1 (stereo not given),inactive,–
CCCC(C)(COC(N)=O)COC(N)=O,–,0.482%
NNc1ccccc1,–,0.0447%
Cc1nnc2n1-c1ccc(Cl)cc1C(c1ccccc1Cl)=NC2,–,-0.449%
COc1ccc2c(c1)C13CCCC[C@@H]1C(C2)N(C)CC3 (stereo not given in full),–,3.31% [at 54.9 µM]
COc1cc(OC)c(OC)cc1C=O,–,-8.77%
O=C1c2ccccc2C(=O)C1C(=O)C(c1ccccc1)c1ccccc1,31.6 µM (active),–
CN1CCC(O)(c2ccc(F)cc2)C(C(=O)c2ccc(F)cc2)C1 (stereo not given),–,-10.1%
COP(=S)(OC)SCN1C(=O)c2ccccc2C1=O,–,-6.72%
O=C1Nc2ccc(Cl)cc2C(c2ccccc2)=NC1O (stereo not given),–,-2.64%
COc1c2c(cc3c1OCO3)CCN(C)C2,–,14.4% [at 54.9 µM]
CC(C)(C)c1ccc(O)cc1,–,-6%
CCOC(=O)CC(SP(=S)(OC)OC)C(=O)OCC (stereo not given),–,-8.82%
C[C@]12CC[C@@H]3c4ccc(OC(=O)N(CCCl)CCCl)cc4CC[C@H]3[C@@H]1CC[C@@H]2O,50.1 µM (active),–
CC(C)(C)NCC(O)c1cc(Cl)c(N)c(C(F)(F)F)c1 (stereo not given),–,-11.2%
Nc1ccccc1C(=O)O,–,3.65%
O=C1OC(c2ccc(O)c(S(=O)(=O)O)c2)(c2ccc(O)c(S(=O)(=O)O)c2)c2c(Br)c(Br)c(Br)c(Br)c21,50.1 µM (active),–

Compound,Potency,"activity change, negative = inhibition"
COC(=O)C(c1ccccc1)C1CCCCN1 (stereo not given),–,3.39%
CCOP(=S)(OCC)Oc1ccc2c(C)c(Cl)c(=O)oc2c1,–,-3.08%
FC1(F)C(F)(F)C(F)(F)C2(F)C(F)(F)C(F)(F)C(F)(F)C(F)(F)C2(F)C1(F)F (stereo not given),79.4 µM (active),–
Clc1ccc2c(c1)C(c1ccccc1)=NCc1nncn1-2,–,-3.66%
CC(C)NC(C)C,–,-1.47%
O=C1c2ccccc2C(=O)c2ccccc21,inactive,–
CN1C(=O)C(O)N=C(c2ccccc2)c2cc(Cl)ccc21 (stereo not given),–,-1.5%
Clc1ccc(C(c2ccc(Cl)cc2)C(Cl)(Cl)Cl)cc1,inactive,–
NC(=O)c1cc([N+](=O)[O-])cc([N+](=O)[O-])c1,–,-10.7%
CNC(C)(C)Cc1ccccc1,inactive,–
Nc1ccc([As](=O)(O)O)cc1,–,1.54%
COP(=S)(OC)Oc1ccc(SC)c(C)c1,inactive,–
O=C1CN=C(c2ccccc2)c2cc([N+](=O)[O-])ccc2N1,–,-6.66%
O=C(N/N=C/c1ccc([N+](=O)[O-])o1)c1cc([N+](=O)[O-])cc([N+](=O)[O-])c1O,–,-4.24%
Cc1nnc2n1-c1ccc(Cl)cc1C(c1ccccc1)=NC2,–,-5.73%
Nc1nc(N)nc(NC2CC2)n1,–,-0.366%
CN1C(=O)COc2c(C(=O)NC3CN4CCC3CC4)cc(Cl)cc21 (stereo not given),–,1.51%
Oc1ccc(Cl)cc1,inactive,–
Clc1cccc(SC2CCNCC2)n1,inactive,–
COc1cccc([C@@]2(O)CCCC[C@@H]2CN(C)C)c1,–,-4.55%
